From paper PMC4336329 (PLoS ONE, 2015) come the findings set out here.

The whole screen tested about 310,000 compounds, of which about 14,000 (4.5%) showed an effect of 50% or more. The effect is printed as a negative number. Shown is part of a subset that was picked to be rich in strong results.
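Also: peak tail current of the secondary pulse compared with the same well before compound.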

The target in this test is human ether-à-go-go-related gene (hERG) potassium channel (human, UniProt Q12809). The experiment in a line: primary screen, population patch clamp on CHO cells stably expressing hERG; higher = less effect of the substance.
Sequence of human ether-à-go-go-related gene (hERG) potassium channel (Q12809 whole entry, looked up): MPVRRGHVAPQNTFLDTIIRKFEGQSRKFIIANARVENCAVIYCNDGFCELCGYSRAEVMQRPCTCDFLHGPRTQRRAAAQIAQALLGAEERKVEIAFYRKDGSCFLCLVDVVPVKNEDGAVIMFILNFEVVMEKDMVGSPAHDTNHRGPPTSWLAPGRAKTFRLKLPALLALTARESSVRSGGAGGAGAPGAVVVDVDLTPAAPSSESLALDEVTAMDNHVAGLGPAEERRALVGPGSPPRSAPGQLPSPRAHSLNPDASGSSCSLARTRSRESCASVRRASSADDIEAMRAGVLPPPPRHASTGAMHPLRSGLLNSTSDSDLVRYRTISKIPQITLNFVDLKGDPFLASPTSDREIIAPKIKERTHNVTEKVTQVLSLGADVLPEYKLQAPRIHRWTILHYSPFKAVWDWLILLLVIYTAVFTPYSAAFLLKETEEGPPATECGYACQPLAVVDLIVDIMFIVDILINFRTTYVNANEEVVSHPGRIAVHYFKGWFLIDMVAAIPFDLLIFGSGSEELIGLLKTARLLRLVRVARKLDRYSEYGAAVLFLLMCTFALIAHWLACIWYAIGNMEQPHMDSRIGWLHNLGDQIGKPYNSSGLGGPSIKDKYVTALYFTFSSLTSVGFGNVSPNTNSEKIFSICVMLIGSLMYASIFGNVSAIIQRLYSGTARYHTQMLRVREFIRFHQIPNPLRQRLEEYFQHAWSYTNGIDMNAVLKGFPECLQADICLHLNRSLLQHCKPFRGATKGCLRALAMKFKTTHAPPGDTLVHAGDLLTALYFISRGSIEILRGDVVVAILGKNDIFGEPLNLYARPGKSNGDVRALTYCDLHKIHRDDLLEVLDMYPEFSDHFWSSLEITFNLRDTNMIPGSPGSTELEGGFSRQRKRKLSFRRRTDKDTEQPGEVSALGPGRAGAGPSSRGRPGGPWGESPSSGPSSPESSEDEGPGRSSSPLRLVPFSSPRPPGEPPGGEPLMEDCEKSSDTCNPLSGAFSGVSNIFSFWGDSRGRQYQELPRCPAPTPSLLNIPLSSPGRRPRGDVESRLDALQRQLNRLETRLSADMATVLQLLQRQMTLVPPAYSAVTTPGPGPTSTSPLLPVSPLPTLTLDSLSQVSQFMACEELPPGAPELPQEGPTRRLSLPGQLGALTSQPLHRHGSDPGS
As to `CCc1ccc(-c2cc(C)no2)cc1S(=O)(=O)Nc1cc(C)on1`, the “hERG current change (%, negative = inhibition) at 10uM” value is recorded as 10.3%.
Next, `C/C(=N\Nc1ccc([N+](=O)[O-])cc1)c1ccc(O)cc1`: -1.55%; `Cc1ccc(-c2csc3nc4c5ccccc5c(NCCCN5CCOCC5)nn4c(=O)c23)cc1`: 2.7%.
The same measure for `CCCCSc1nc(C)cc(NC(=S)Nc2ccc(OC)cc2)n1`: -25.4%; for `COC(=O)CCCNC(=O)c1ccc(OC2CCN(CCc3ccccc3)CC2)cc1`: -47.7%; for `COc1cc(/C=N/NC(=O)CCN2CCN(C(c3ccccc3)c3ccccc3)CC2)ccc1O`: -78.7%.
In the case of `COc1ccc(S(=O)(=O)N2CCN(Cc3cc(=O)n4ccccc4n3)CC2)cc1`, the “hERG current change (%, negative = inhibition) at 10uM” value is recorded as -31.4%.
Regarding `Cc1cc(C)cc(OCC(=O)NNC(=O)c2ccccn2)c1`, the “hERG current change (%, negative = inhibition) at 10uM” value is recorded as -34.6%.
Next, `O=C(CN1CCN(S(=O)(=O)c2ccccc2[N+](=O)[O-])CC1)Nc1ccc(N2CCOCC2)cc1`: -12.9%; `CC1CCN(CCn2c(=S)[nH]c3ccccc3c2=O)CC1`: -32.6%.
The same measure for `COC(=O)c1ccc(CN2CCCC(CO)(Cc3ccc(F)cc3F)C2)cc1` (centres unmarked): -42.3%; for `O=C1NC(=O)N(c2ccccc2)C(=O)/C1=C/c1coc2ccc(O)cc2c1=O`: -6.18%; for `CCN(CC(=O)Nc1ccc(NC(C)=O)cc1)C(=O)c1cccc(-n2cccc2)c1`: 0.603%.
With `Cc1cccc(/C=C2/Sc3ccc(C(=O)NCCCN4CCOCC4)cc3NC2=O)c1`, the “hERG current change (%, negative = inhibition) at 10uM” value is reported as -25.3%.
Next, `COCCn1nnnc1C(c1ccccc1OC)N1CCN(C(=O)c2ccco2)CC1` (centres unmarked): -16.1%; `CCn1c(SCC(=O)Nc2ccccc2F)nnc1-c1cnccn1`: -34.9%.
With `CCOC(=O)C1(CCCc2ccccc2)CCN(C(=O)CCc2cnn(C)c2)CC1`, the “hERG current change (%, negative = inhibition) at 10uM” value is given as -74.2%.
With `COc1ccc(/C=C2\C(=O)NCC(=O)N2Cc2ccccc2)cc1`, the “hERG current change (%, negative = inhibition) at 10uM” value is 4.69%.
Next, `C/C(=N\NC(=O)CN1CCN(Cc2ccc(C)cc2)CC1)c1ccncc1`: -74.8%; `NC(=O)C1CCN(CCC(=O)Nc2ccc(F)c(F)c2)CC1`: 11.1%; `CC(O)CC(C(=O)NNc1ccccc1)C(=O)NNc1ccccc1` (centres unmarked): 21%.
Consider `COc1ccc2c(=O)c3c(=O)n(-c4ccc(C)cc4)c(-c4ccccc4)nc3oc2c1`, for which the “hERG current change (%, negative = inhibition) at 10uM” value was 6.84%.
For the compound `C[C@H](NC(=O)c1ccccc1Cl)C(=O)OCC(=O)N1CCN(c2ccccc2)CC1`, the “hERG current change (%, negative = inhibition) at 10uM” value was -9.59%.
The same measure for `OCC1(Cc2ccccc2)CCN(CCCC2CCCC2)CC1`: -76.8%; for `COc1cc(C(CCN2CCCC2)c2c(OC)cc(OC)c3c(C)cc(=O)oc23)cc(OC)c1OC` (centres unmarked): -75.5%.
For `Cc1cccc(-c2noc(-c3ccc4c(c3)OCO4)n2)c1`, the “hERG current change (%, negative = inhibition) at 10uM” value was 7.53%.
In the case of `CN(c1ccccc1)S(=O)(=O)c1ccc(Cl)c(C(=O)NC2=NCCS2)c1`, the “hERG current change (%, negative = inhibition) at 10uM” value is 9.14%.
`Cc1nc2ccccc2c(=O)n1Cc1ccc([N+](=O)[O-])cc1`: the “hERG current change (%, negative = inhibition) at 10uM” value is on record as -74.4%.
Take `COc1cccc(NC(=O)CSc2ccc3nnc(-c4ccccn4)n3n2)c1`: the “hERG current change (%, negative = inhibition) at 10uM” value is listed as -47.3%.
For the compound `COc1ccc(C2=Nc3cccc4cccc(c34)N2)cc1`, the “hERG current change (%, negative = inhibition) at 10uM” value is 9.66%.
Next, `CCn1c(=O)cc(OCC(=O)NC(C)c2ccc3c(c2)OCCO3)c2ccccc21` (centres unmarked): -4.48%.
The same measure for `CCOC(=O)c1c(NC(=S)Nc2ccccc2)sc2c1CCCCC2`: 17.3%.
For the compound `COc1ccccc1NC(=S)NCC1CCCO1` (centres unmarked), the “hERG current change (%, negative = inhibition) at 10uM” value is reported as 8.94%.
The same measure for `COC(=O)c1ccccc1NC(=O)c1ccc(COc2ccc(C)c(C)c2)o1`: 11.9%; for `O=C(NCc1cccs1)c1cc2c(s1)CS(=O)(=O)C2`: -0.732%.
With `Cc1ccc2[nH]c3c(NCCCN4CCCC4=O)ncnc3c2c1`, the “hERG current change (%, negative = inhibition) at 10uM” value was found to be -13.7%.
The same measure for `C=CCSC(CC)(CC)C(N)=O`: 3.1%; for `C=CCN1CC[C@]23c4c5ccc(O)c4O[C@H]2/C(=N/NC(=O)c2ccccc2)CC[C@@]3(O)[C@H]1C5`: -69.1%.
As for `CS(=O)(=O)c1ccc(C(=O)Nc2cccc(-c3nc4ccccc4[nH]3)c2)cc1`, the “hERG current change (%, negative = inhibition) at 10uM” value is 16%.
`O=c1ccnc(SCCc2ccc([N+](=O)[O-])cc2)[nH]1`: the “hERG current change (%, negative = inhibition) at 10uM” value is recorded as -34%.
For the compound `CCC(C)NS(=O)(=O)c1ccc(F)c(C(=O)Nc2c(F)cc(F)cc2Br)c1` (centres unmarked), the “hERG current change (%, negative = inhibition) at 10uM” value is listed as -60.8%.
Take `CCCNC(=O)COc1coc(CN2CCN(C(=O)c3ccco3)CC2)cc1=O`: the “hERG current change (%, negative = inhibition) at 10uM” value was 3.56%.
Next, `CCCOc1ccc(C(C)(O)CN2CCOCC2)cc1` (centres unmarked): 15.6%.
Next, `CCOc1ncccc1C(=O)Nc1cc(S(=O)(=O)N2CCCCC2)ccc1OC`: -8.23%.
